Consider six compounds from PubChem BioAssay.

Several values for one entry are separate records, joined by “and”; a condition that tells them apart may be missing. Equal values may be shown once. Activity calls are given as the source filed them. Rule as the data show it, unless noted: active = parasite load remaining mostly below about 12% (no sharp cut-off); inactive = mostly above about 10%.

As a reminder, the viability is a read-out of living cells in per cent, often relative to untreated cells.

Experiment [1] is described as follows: hESC survival regulators, cell-based (AID 493140; call rule not given here;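 also: cells exposed to compounds for four days before counting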). As to conditions: human embryonic stem cell survival screen; stronger effect = higher value.
Experiment [2] is described as follows: liver-stage malaria parasite growth inhibition, primary screen, cell-based, HepG2, luciferase luminescence, HepG2 viability (AID 624349).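 Also: 100% = mean of DMSO negative control wells on the same plate.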 As to conditions: P. berghei liver stage in HepG2, luciferase luminescence, concentration not given here; parasite load remaining: stronger effect = lower value; viability: measured here: HepG2 viability without parasites.
A short description of experiment [3]: sensitizers of A549 cells to miR-34 induction, primary screen, imaging, A549 dox-inducible miR-34, nuclei and caspase counts (AID 1347080;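 active = compounds whose cell count with miR-34 switched on is under 0.7 times the count with it off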). To be noted: A549 miR-34 inducible, Hoechst nuclei count, 48 h.
Experiment [4] in a line: survival rescue of mitochondrial mutant cells in low glucose, primary screen, MELAS cybrids, Rieske KO mouse fibroblasts, CellTiter-Glo (AID 1508586;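 active = mean z-score across replicates of 1.96 or higher in either the MELAS or the Rieske mutant cell line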;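 also: z relative to plate mean and SD of compound and empty wells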). (In general: ATP-based viability assays read luminescence as a measure of living cells.)
Setting [5] is: stronger effect = lower value, cell number ratio, induced over uninduced.
The mark [6] stands for this setting: measured here: relative caspase fold change +Dox/-Dox.
Setting [7] is: measured here: total cells with miR-34 induction, stronger effect = lower value.
Where [8] appears, read: measured here: total cells without miR-34 induction.
[9] abbreviates: MELAS cybrid survival, CellTiter-Glo 48 h, stronger effect = higher value.
Where [10] appears, read: Rieske KO mouse fibroblast survival, CellTiter-Glo 72 h.

In the case of `CNc1ncnc2c1ncn2[C@@H]1O[C@H](CO)[C@@H](O)[C@H]1O`, the survival in experiment [1] was 5.42 (inactive). Besides, in experiment [2], the parasite load remaining is 23.9% (inactive) and 70.7% (inactive). Besides, the viability in experiment [2] is 132% and 78.2%. Besides, the results for the fold change in experiment [3] (setting [5]) and in experiment [3] (setting [6]) were 0.829 (inactive) and 1.48, respectively. The cell count in experiment [3] (setting [7]) is 7800; in experiment [3] (setting [8]), 9420. In addition, the z-score was 0.118 (inactive) in experiment [4] (setting [9]) and -0.237 in experiment [4] (setting [10]).

For `c1ccc(CNc2ncnc3nc[nH]c23)cc1`, the survival in experiment [1] was 39 (inactive). For the same compound, in experiment [2], the parasite load remaining was 31% (inactive) and 123% (inactive). The viability in experiment [2] is 49.8% and 87.6%. Besides, the fold change was 1.05 (inactive) in experiment [3] (setting [5]) and 1.32 in experiment [3] (setting [6]). The cell count in experiment [3] (setting [7]) turned out to be 8060; in experiment [3] (setting [8]), 7640. Besides, the z-score in experiment [4] (setting [9]) is 2.23 (active); in experiment [4] (setting [10]) it was 0.15.

`COc1ccc2c(c1)N(C[C@H](C)CN(C)C)c1ccccc1S2`: the survival in experiment [1] is 1.83 (inactive). Besides, the parasite load remaining in experiment [2] was 76.2% (inactive). Also, in experiment [2], the viability was determined as 87.8%. Besides, the fold change is 0.88 (inactive) in experiment [3] (setting [5]) and 1.53 in experiment [3] (setting [6]). Moreover, the cell count is 7810 in experiment [3] (setting [7]) and 8880 in experiment [3] (setting [8]). The values for the z-score in experiment [4] (setting [9]) and in experiment [4] (setting [10]) were -1.21 (inactive) and -0.494, respectively.

For the compound `CC1CS(=O)(=O)CCN1N=Cc1ccc([N+](=O)[O-])o1` (configuration not stated), the survival in experiment [1] is 3.75 (inactive). Besides, the parasite load remaining in experiment [2] was 67.6% (inactive). Besides, the viability in experiment [2] was found to be 75.5%. Besides, the fold change in experiment [3] (setting [5]) was 0.925 (inactive); in experiment [3] (setting [6]), 0.621. Further, the figures for the cell count in experiment [3] (setting [7]) and in experiment [3] (setting [8]) were 8950 and 9680, respectively. The values for the z-score in experiment [4] (setting [9]) and in experiment [4] (setting [10]) were -0.298 (inactive) and -0.374, respectively.

`C/C(=C(/CCO)SSCC1CCCO1)N(C=O)Cc1cnc(C)nc1N` (configuration not stated): the survival in experiment [1] is 5.83 (inactive). Further, the parasite load remaining in experiment [2] was 105% (inactive). For the same compound, in experiment [2], the viability turned out to be 73.2%. The values for the fold change in experiment [3] (setting [5]) and in experiment [3] (setting [6]) were 0.933 (inactive) and 0.561, respectively. Moreover, the values for the cell count in experiment [3] (setting [7]) and in experiment [3] (setting [8]) were 9240 and 9910, respectively. The z-score in experiment [4] (setting [9]) was 0.79 (inactive); in experiment [4] (setting [10]), 0.563.

`O=C1OC(CN2CCOCC2)CN1N=Cc1ccc([N+](=O)[O-])o1` (configuration not stated): the survival in experiment [1] is 5.92 (inactive). In addition, the fold change in experiment [3] (setting [5]) is 0.85 (inactive); in experiment [3] (setting [6]), 1.96. Also, the cell count came out at 8420 in experiment [3] (setting [7]) and 9900 in experiment [3] (setting [8]). The z-score was -0.512 (inactive) in experiment [4] (setting [9]) and -0.452 in experiment [4] (setting [10]).
